# The source made the active and inactive calls. Rule for the calls: active = hit-call score of the fitted dose curve at least 0.9, where 1 is the maximum; inactive = score below 0.9. Peptide text beside a SMILES is read from it.
# Test: ATG_Sox_CIS: Attagene CIS-FACTORIAL HepG2 Assay for human SRY-box transcription factor (SOX) (AID 2282960)
# Conditions: HepG2 Attagene cis-factorial SOX reporter, mRNA; actives raise or lower the signal
# Description: ATG_CIS is a cell-based, multiplexed-readout assay that uses HepG2, a human liver cell line, with measurements taken at 24 hours after chemical dosing in a 24-well plate.ATG_Sox_CIS is one of 52 assay component(s) measured or calculated from the ATG_CIS assay. It is designed to make measurements of mRNA induction, a form of inducible reporter, as detected with fluorescence intensity signals by Reverse transcription polymerase chain reaction (RT-PCR) and Capillary electrophoresis technology.Data from the assay component ATG_Sox_CIS was analyzed into 1 assay endpoint. This assay endpoint, ATG_Sox_CIS, was analyzed with bidirectional fitting relative to DMSO as the negative control and baseline of activity. Using a type of inducible reporter, measures of mRNA for gain or loss-of-signal activity can be used to understand the reporter gene at the transcription factor-level as they relate to the gene SOX1. Furthermore, this assay endpoint can be referred to as a primary readout, because this assay has produced multiple assay endpoints where this one serves a reporter gene function. To generalize the intended target to other relatable targets, this assay endpoint is annotated to the dna binding intended target family, where the subfamily is HMG box protein.
# Human liver HepG2 cells are transiently transfected with multiple reporter transcription units (MRTUs) in 6-well plates using FuGene 6 reagent (Roche; 3 ml FuGene/1 mg DNA). The MRTU constructs are regulated by a cis-regulating element (promoter). […] A major difference between the CIS and TRANS system is that in CIS activities of endogenous TFs are measured, whereas the TRANS assay evaluates changes in activities of exogenous, chimeric NR-Gal4 proteins. […] At the end of 24 hour incubation, total RNA was isolated using TriZol reagent (Invitrogen). The isolated RNA is then reverse-transcribed using oligo(dT) primer and Mo-MLV reverse transcriptase (Invitrogen) with DNAse I (Ambion) treatment for 30 min. The one-tenth of the produced cDNA was amplified by PCR using Taq DNA polymerase (Invitrogen) and two reporter sequence-specific primers. The PCR products were fluorescently labeled by primer extension with 6-arboxyfluorescein (6-FAM) 5'-labeled reporter sequence-specific primer (2 min at 95 C, 20 s at 68 C and 10 min at 72 C) and these products were digested with 5U of HpaI (New England Biolabs) for 2h at 37 C. The fragments were purified using Qiaquick PCR columns (Qiagen), analyzed on an ABI 3130xL genetic analyzer (Applied Biosystems) with peak positions identified by using a set of X-rhodamine (ROX)-labeled MapMarker1000 molecular weight standards (BioVentures). The raw capillary electrophoresis data was processed using Attagraph software (Attagene).
row,SMILES,outcome
1,O=S(=O)(O)c1ccc(N=Nc2c(O)ccc3ccccc23)cc1,inactive
2,CCCCCCCC(=O)OCC(COC(=O)CCCCCCC)OC(=O)CCCCCCC,inactive
3,COC(=O)[C@H](Cc1ccccc1)NC(=O)[C@@H](N)CC(=O)O (H-Asp-Phe-OMe),inactive
4,Oc1ccccc1Cc1ccccc1O,inactive
5,O=C(OCCc1ccccc1)c1ccccc1,inactive
6,CCCc1ccc(O)c(OC)c1,inactive
7,CC(C)=NNC(N)=S,inactive
8,Nc1cccc(N)n1,inactive
9,CCCCOCCOCCOC(C)=O,inactive
10,COC(OC)(C(=O)c1ccccc1)c1ccccc1,inactive
11,CC(=O)OCc1ccccc1,inactive
12,CCCCCCCCCCCC(=O)N(C)CC(=O)O,inactive
13,CCC(C)C(=O)OC (stereo not given),inactive
14,CC(C)(c1ccccc1)c1ccc(Nc2ccc(C(C)(C)c3ccccc3)cc2)cc1,inactive
15,Cc1ccccc1CCO,inactive
16,CCOC(=O)CC(=O)c1ccccc1,inactive
17,C=C(C)C1CC=C(C)CC1 (stereo not given),inactive
18,Cn1ccnc1,inactive
19,C=CC(=O)OCC(C)OCC(C)OCC(C)OC(=O)C=C (stereo not given),inactive
20,CCCCCCCC(=O)OCC,inactive

row,SMILES,outcome
1,CCCCOCC(C)O (stereo not given),inactive
2,CCCCCCCCCCCC(C)=O,inactive
3,CC(C)(C)C1CCC(=O)CC1,inactive
4,COc1ccc(C(=O)c2ccccc2)c(O)c1,inactive
5,Cc1c[nH]c(=O)[nH]c1=O,inactive
6,CC1CCC(=O)C1=O (stereo not given),inactive
7,CCCC1CCCC(=O)O1 (stereo not given),inactive
8,CCCCCC1=CCCC1=O,inactive
9,C=CCCCCCCCCO,inactive
10,CCCCC(=O)O,inactive
11,CCCCCCCCCC[N+](C)(CCCCCCCCCC)CCC[Si](OC)(OC)OC,inactive
12,CC=CC(=O)OCC(C)C,inactive
13,CCN(CC)c1cccc(C)c1,inactive
14,CCCCC1C(=O)N(c2ccccc2)N(c2ccccc2)C1=O,inactive
15,Cc1cccc(C(C)(C)C)c1O,inactive
16,C=C[Si](OCCOC)(OCCOC)OCCOC,inactive
17,C=CC(=O)OCCCCCCOC(=O)C=C,inactive
18,Cc1c(O)cccc1O,inactive
19,CC(C)CCCCCOC(=O)CS,inactive
20,O=C(O)CCC(=O)O,inactive

# From PubChem BioAssay (EPA / NIEHS)
